Drawing on PubChem BioAssay, this text covers growth inhibition, inhibition and outcome for 34 molecules.

Assay [1] can be described thus: antimalarial activity against Dd2 strain (AID 2302;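 active = growth inhibition above 50% at the single 2 µM test dose, taken to imply half-maximal potency below 2 µM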;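 also: 0% = DMSO untreated growth and 100% = chloroquine plus artemisinin killed control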). Particulars: P. falciparum Dd2 in RBCs, LDH growth readout, 72 h; at 2 µM; hits give high values.
Assay [2] deals with L-lactate dehydrogenase (Plasmodium falciparum (isolate CDC / Honduras)) (UniProt Q27743). The assay is described as follows: PfLDH activity inhibition – cell lysate, 3D7 strain, counter-screen for P. falciparum growth inhibition project (AID 2304).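 Also: 0% = vehicle and 100% = reference inhibitor.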 As to conditions: P. falciparum 3D7 crude extract, LDH APAD/NBT absorbance; at 2 µM; hits give high values. For orientation: A counterscreen serves to expose hits that act by an unwanted route or on another target.

A short description of assay [3]: inhibition of 3D7 malaria parasite growth – strain 3D7 (AID 2306).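 Also: 0% = DMSO wells and 100% = chloroquine plus artemisinin control wells.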 As to conditions: P. falciparum 3D7 erythrocytic growth, LDH absorbance, 72 h; at 2 µM; hits give high values.
Assay [4] has as its target Calcium-dependent protein kinase 1 (Plasmodium falciparum (isolate 3D7)) (UniProt P62344). The assay is described as follows: PfCDPK1 kinase inhibitors, biochemical, TCAMS library (AID 1159585; cut-off not given, nearly all actives have IC50 up to about 0.98 µM;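 also: inhibitors leave more ATP so luminescence rises with inhibition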). As to conditions: recombinant PfCDPK1, Kinase-Glo ATP depletion luminescence. For orientation: Kinase-Glo measures the ATP left after a reaction by luminescence.
In assay [5] the target is Plasmodium falciparum protein kinase 6 (PK6, PF3D7_1337100) (UniProt Q8IDW1). The assay is described as follows: PfPK6 kinase inhibitors, biochemical, TCAMS library (AID 1159586). As to conditions: recombinant PfPK6, Kinase-Glo ATP depletion luminescence.
Assay [6] concerns the target Protein kinase 7 (PK7), Plasmodium falciparum 3D7 (PF3D7_0213400) (UniProt Q7YTF7). The assay is described as follows: inhibition of Plasmodium PK7 catalytic activity – biochemical, TCAMS antimalarial set, Kinase-Glo luminescence (AID 1159587). As to conditions: recombinant PfPK7, Kinase-Glo ATP depletion luminescence.
Assay [7] has as its target Calcium-dependent protein kinase 4 (Plasmodium falciparum (isolate 3D7)) (UniProt Q8IBS5). The assay is described as follows: PfCDPK4 kinase inhibitors, biochemical, TCAMS library (AID 1159588; cut-off not given, nearly all actives have IC50 up to about 0.91 µM). As to conditions: recombinant PfCDPK4, Kinase-Glo ATP depletion luminescence.

Molecules are shown by their SMILES. Unmarked numbers belong to inactive results. For some of these results: Entries with a potency or affinity are not part of this list. Active and inactive are the calls of the source. Unless noted, no rule for the calls is given here.

Chain of Plasmodium falciparum protein kinase 6 (PK6, PF3D7_1337100) (Q8IDW1 1-305): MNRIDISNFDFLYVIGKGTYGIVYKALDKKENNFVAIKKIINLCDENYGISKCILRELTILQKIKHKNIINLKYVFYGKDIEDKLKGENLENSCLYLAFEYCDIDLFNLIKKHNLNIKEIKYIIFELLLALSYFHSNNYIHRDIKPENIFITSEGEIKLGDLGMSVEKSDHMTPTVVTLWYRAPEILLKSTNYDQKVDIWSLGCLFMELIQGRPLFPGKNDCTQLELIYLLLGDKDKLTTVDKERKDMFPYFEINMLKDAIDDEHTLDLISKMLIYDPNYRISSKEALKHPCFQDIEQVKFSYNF
Chain of L-lactate dehydrogenase (Plasmodium falciparum (isolate CDC / Honduras)) (Q27743 whole entry, looked up): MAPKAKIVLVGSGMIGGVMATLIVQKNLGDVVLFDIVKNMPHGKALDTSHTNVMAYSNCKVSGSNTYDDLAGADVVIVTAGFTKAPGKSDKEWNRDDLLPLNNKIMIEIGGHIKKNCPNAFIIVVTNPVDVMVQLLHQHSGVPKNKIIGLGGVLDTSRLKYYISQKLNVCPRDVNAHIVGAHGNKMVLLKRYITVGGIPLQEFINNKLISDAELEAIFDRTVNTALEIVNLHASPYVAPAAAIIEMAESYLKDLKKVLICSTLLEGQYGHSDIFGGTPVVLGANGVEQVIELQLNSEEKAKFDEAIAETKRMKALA
Chain of Calcium-dependent protein kinase 4 (Plasmodium falciparum (isolate 3D7)) (Q8IBS5 whole entry, looked up): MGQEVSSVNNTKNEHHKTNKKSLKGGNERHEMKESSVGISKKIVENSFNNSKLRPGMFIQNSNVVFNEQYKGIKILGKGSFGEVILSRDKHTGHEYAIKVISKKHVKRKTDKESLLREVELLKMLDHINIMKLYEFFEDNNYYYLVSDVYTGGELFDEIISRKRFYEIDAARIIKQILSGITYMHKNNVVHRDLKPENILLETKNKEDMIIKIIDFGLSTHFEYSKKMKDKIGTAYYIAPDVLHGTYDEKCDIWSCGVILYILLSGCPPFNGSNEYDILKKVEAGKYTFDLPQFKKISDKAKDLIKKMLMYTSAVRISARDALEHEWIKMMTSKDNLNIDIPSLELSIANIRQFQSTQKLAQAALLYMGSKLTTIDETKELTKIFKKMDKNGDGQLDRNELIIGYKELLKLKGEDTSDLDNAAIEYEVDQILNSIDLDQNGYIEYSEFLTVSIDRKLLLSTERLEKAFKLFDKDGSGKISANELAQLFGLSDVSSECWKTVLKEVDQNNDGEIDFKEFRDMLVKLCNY
Chain of Protein kinase 7 (PK7), Plasmodium falciparum 3D7 (PF3D7_0213400) (Q7YTF7 1-343): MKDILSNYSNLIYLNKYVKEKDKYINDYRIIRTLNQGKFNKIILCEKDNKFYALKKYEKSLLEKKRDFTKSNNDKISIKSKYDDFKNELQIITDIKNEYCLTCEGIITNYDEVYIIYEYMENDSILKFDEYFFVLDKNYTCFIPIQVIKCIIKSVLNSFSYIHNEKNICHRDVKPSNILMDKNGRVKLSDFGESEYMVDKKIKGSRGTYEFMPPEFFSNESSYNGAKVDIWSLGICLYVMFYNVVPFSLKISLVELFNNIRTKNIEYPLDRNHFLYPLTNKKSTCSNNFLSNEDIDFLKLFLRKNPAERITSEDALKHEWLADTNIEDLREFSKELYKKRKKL
Chain of Calcium-dependent protein kinase 1 (Plasmodium falciparum (isolate 3D7)) (P62344 whole entry, looked up): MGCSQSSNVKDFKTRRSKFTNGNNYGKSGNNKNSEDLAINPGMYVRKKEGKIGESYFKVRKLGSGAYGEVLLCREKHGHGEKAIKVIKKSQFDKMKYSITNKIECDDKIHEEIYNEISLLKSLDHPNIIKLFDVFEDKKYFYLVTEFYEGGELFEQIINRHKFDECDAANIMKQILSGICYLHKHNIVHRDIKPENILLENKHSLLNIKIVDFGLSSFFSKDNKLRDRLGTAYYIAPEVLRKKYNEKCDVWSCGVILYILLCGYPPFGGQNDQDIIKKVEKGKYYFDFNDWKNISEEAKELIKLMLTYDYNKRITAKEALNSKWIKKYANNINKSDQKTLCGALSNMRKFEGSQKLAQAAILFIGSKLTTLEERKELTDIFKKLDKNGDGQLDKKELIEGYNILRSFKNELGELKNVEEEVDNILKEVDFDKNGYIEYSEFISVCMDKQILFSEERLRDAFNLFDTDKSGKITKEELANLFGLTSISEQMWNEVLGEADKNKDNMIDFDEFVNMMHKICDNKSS

Broadly, the inhibition is the relative decrease from the control value, in per cent. For `COc1cc(Cc2cnc(N)nc2N)cc(OCCCCC#N)c1OC`, the growth inhibition in assay [1] was -1%; in assay [3], 86% (active). Further, the inhibition in assay [2] was 8%. The result in assay [4], in assay [5], in assay [6] and in assay [7] was inactive.
In the case of `Nc1nc(N)c2c(Oc3cc(Cl)c(Cl)c(Cl)c3)cccc2n1`, the growth inhibition is 92% (active) in assay [1] and 101% (active) in assay [3]. The inhibition in assay [2] was 4%. Moreover, the outcome in assay [4], in assay [5], in assay [6] and in assay [7] was inactive.
For the molecule `Nc1nc(N)c2c(ccc3nn(Cc4ccccc4)cc32)n1`, the growth inhibition was 88% (active) in assay [1] and 97% (active) in assay [3]. Moreover, the inhibition in assay [2] is 0%. For the same molecule, the outcome in assay [4], in assay [5], in assay [6] and in assay [7] was inactive.
For the molecule `COc1cc(Cc2cnc(N)nc2N)cc(OCCCCCCN)c1OC`, the growth inhibition was -4% in assay [1] and 96% (active) in assay [3]. Also, the inhibition in assay [2] is -6%. The outcome in assay [4], in assay [5], in assay [6] and in assay [7] was inactive.
On to `CCN(CC)CCNc1cc(C)nc(/N=C(\N)Nc2ccc(Cl)cc2)n1`, for which the growth inhibition in assay [1] was 0%; in assay [3], 101% (active). In assay [2], the inhibition is 3%. Besides, the result in assay [4], in assay [5], in assay [6] and in assay [7] was inactive.
As for `CCn1c(O)c(N=NC(=S)N2CCCC2)c2ccccc21`, the growth inhibition was 9% in assay [1] and 91% (active) in assay [3]. Besides, the inhibition in assay [2] was 4%. Further, the result in assay [4], in assay [5], in assay [6] and in assay [7] was inactive.
For the molecule `Nc1nc(N)c2c(ccc3c2ccn3Cc2cccc(F)c2)n1`, the growth inhibition was 99% (active) in assay [1] and 101% (active) in assay [3]. In addition, the inhibition in assay [2] was -6%. For the same molecule, the result in assay [4], in assay [5], in assay [6] and in assay [7] was inactive.
As to `CCCCSc1ccc(CNCCCCCCNCc2ccc(SCCCC)c3ccccc23)c2ccccc12`, the results for the growth inhibition in assay [1] and in assay [3] were 48% and 94% (active), respectively. Further, the inhibition in assay [2] is 0%. Further, the outcome in assay [4], in assay [5], in assay [6] and in assay [7] was inactive.
Turning to `Cc1[nH]c(C)c(-c2ccc(Oc3ccc(Cl)c(Cl)c3)cc2)c(=O)c1Br`, the figures for the growth inhibition in assay [1] and in assay [3] were 96% (active) and 97% (active), respectively. Further, the inhibition in assay [2] is -1%. Further, the result in assay [4], in assay [5], in assay [6] and in assay [7] was inactive.
As for `Cc1nc(N)nc(N)c1-c1ccc(Br)c(Br)c1`, the growth inhibition in assay [1] is 1%; in assay [3], 94% (active). Also, in assay [2], the inhibition was -2%. Also, the outcome in assay [4], in assay [5], in assay [6] and in assay [7] was inactive.
As for `COc1cc(Cc2cnc(N)nc2N)cc(OCCCC#N)c1OC`, the growth inhibition in assay [1] is -1%; in assay [3] it was 86% (active). Further, the inhibition in assay [2] was -3%. Besides, the result in assay [4], in assay [5], in assay [6] and in assay [7] was inactive.
For the molecule `CC(=NNC(=S)NCc1ccco1)c1ccccn1`, the growth inhibition in assay [1] was 100% (active); in assay [3] it was 99% (active). Besides, the inhibition in assay [2] was -6%. The result in assay [4], in assay [5], in assay [6] and in assay [7] was inactive.
For the molecule `Cc1nc(C)c(-c2ccc(Oc3ccc(OC(F)(F)F)cc3)cc2)c(OC(=O)c2ccc(CN(C)C)cc2)c1Cl`, the growth inhibition in assay [1] and in assay [3] was 98% (active) each time. Besides, the inhibition in assay [2] was 6%. Besides, the result in assay [4], in assay [5], in assay [6] and in assay [7] was inactive.
For `Cc1nc(NCc2ccccc2)cc(Nc2cc(NCc3ccccc3)nc(C)n2)n1`, the growth inhibition in assay [1] is 32%; in assay [3], 90% (active). In addition, the inhibition in assay [2] is 8%. Also, the outcome in assay [4], in assay [5], in assay [6] and in assay [7] was inactive.
In the case of `Nc1nnc(-c2ccc(Cl)c(Br)c2)c(N)n1`, the growth inhibition in assay [1] was -3%; in assay [3], 86% (active). Further, the inhibition in assay [2] was -3%. Further, the outcome in assay [4], in assay [5], in assay [6] and in assay [7] was inactive.
`CCC(C(C)C)n1ccc2c3c(N)nc(N)nc3ccc21` (stereo not drawn): the growth inhibition in assay [1] and in assay [3] was 95% (active) throughout. The inhibition in assay [2] is 3%. The outcome in assay [4], in assay [5], in assay [6] and in assay [7] was inactive.
Turning to `CCCCOc1c(CCNCCCCNCCc2cc(OC)c3ccccc3c2OCCCC)cc(OC)c2ccccc12`, the growth inhibition in assay [1] was 47%; in assay [3], 91% (active). For the same molecule, in assay [2], the inhibition was 7%. The outcome in assay [4], in assay [5], in assay [6] and in assay [7] was inactive.
Turning to `COc1ccc(OC)c(Cc2c(C)nc3nc(N)nc(N)c3c2C)c1`, the growth inhibition in assay [1] was 0%; in assay [3], 90% (active). For the same molecule, the inhibition in assay [2] is -2%. The outcome in assay [4], in assay [5], in assay [6] and in assay [7] was inactive.
As for `c1ccc(CN2CCN(CCCCNc3c4ccccc4nc4ccccc34)CC2)cc1`, the growth inhibition in assay [1] was 101% (active); in assay [3] it was 102% (active). For the same molecule, the inhibition in assay [2] was -6%. For the same molecule, the result in assay [4], in assay [5], in assay [6] and in assay [7] was inactive.
As for `CN(C)C(=S)N=Nc1c(O)[nH]c2ccccc12`, the growth inhibition in assay [1] was 96% (active); in assay [3], 95% (active). Also, in assay [2], the inhibition is 2%. In addition, the result in assay [4], in assay [5], in assay [6] and in assay [7] was inactive.
Regarding `CC(CO)(CO)NCc1cc2ccc3ccsc3c2c2ccccc12`, the growth inhibition in assay [1] is 98% (active); in assay [3] it was 96% (active). In addition, in assay [2], the inhibition is 2%. Also, the result in assay [4], in assay [5], in assay [6] and in assay [7] was inactive.
Turning to `NC(N)=NC(=O)Nc1cc(F)c(Cl)c(Cl)c1`, the growth inhibition in assay [1] and in assay [3] was 101% (active) in each case. Also, the inhibition in assay [2] is 2%. Besides, the result in assay [4], in assay [5], in assay [6] and in assay [7] was inactive.
With `CC(C)(C)c1ccc(Cc2cccc3nc(N)nc(N)c23)cc1`, the growth inhibition in assay [1] is 51% (active); in assay [3] it was 100% (active). For the same molecule, the inhibition in assay [2] is 4%. The outcome in assay [4], in assay [5], in assay [6] and in assay [7] was inactive.
Consider `CCCCN(CCCC)Cc1cc(N(C)c2ccc([N+](=O)[O-])cn2)ccc1O`, for which the growth inhibition in assay [1] and in assay [3] was 98% (active) each time. For the same molecule, the inhibition in assay [2] was 7%. Also, the result in assay [4], in assay [5], in assay [6] and in assay [7] was inactive.
For the molecule `Cc1[nH]c(C)c(-c2ccc(Oc3ccc(C(F)(F)F)cc3)cc2)c(=O)c1Br`, the growth inhibition in assay [1] and in assay [3] was 97% (active) each time. In addition, the inhibition in assay [2] was -8%. Moreover, the result in assay [4], in assay [5], in assay [6] and in assay [7] was inactive.
On to `Nc1nc(N)c(-c2ccccc2)c(=O)[nH]1`, for which the growth inhibition in assay [1] is -5%; in assay [3] it was 83% (active). For the same molecule, in assay [2], the inhibition was 0%. The result in assay [4], in assay [5], in assay [6] and in assay [7] was inactive.
Consider `c1ccc2c(NCCOCCNc3c4ccccc4nc4ccccc34)c3ccccc3nc2c1`, for which the growth inhibition is -1% in assay [1] and 94% (active) in assay [3]. Further, in assay [2], the inhibition was 5%. For the same molecule, the result in assay [4], in assay [5], in assay [6] and in assay [7] was inactive.
In the case of `Cc1nc2nc(N)nc(N)c2c(C)c1Cc1ccc(N)cc1`, the figures for the growth inhibition in assay [1] and in assay [3] were -2% and 97% (active), respectively. In addition, the inhibition in assay [2] is -4%. Also, the outcome in assay [4], in assay [5], in assay [6] and in assay [7] was inactive.
With `c1ccc2c(CNCCCN3CCN(CCCNCc4c5ccccc5cc5ccccc45)CC3)c3ccccc3cc2c1`, the growth inhibition was 100% (active) in assay [1] and 101% (active) in assay [3]. Besides, in assay [2], the inhibition is 0%. Besides, the result in assay [4], in assay [5], in assay [6] and in assay [7] was inactive.
`CCNCCCC(C)Nc1ccnc2cc(Cl)ccc12` (stereo not drawn): the values for the growth inhibition in assay [1] and in assay [3] were -3% and 100% (active), respectively. The inhibition in assay [2] is 0%. Besides, the outcome in assay [4], in assay [5], in assay [6] and in assay [7] was inactive.
Consider `CCCCN(CCCC)CCCN(CCCN(CCCC)CCCC)c1cc(C)nc(Nc2ccc(Cl)cc2)n1`, for which the growth inhibition in assay [1] is 99% (active); in assay [3] it was 101% (active). In addition, in assay [2], the inhibition is 0%. Besides, the outcome in assay [4], in assay [5], in assay [6] and in assay [7] was inactive.
Turning to `COc1ccc(Cc2c(Cl)nc3nc(N)nc(N)c3c2C)c(OC)c1OC`, the results for the growth inhibition in assay [1] and in assay [3] were -3% and 98% (active), respectively. For the same molecule, in assay [2], the inhibition was -2%. Moreover, the outcome in assay [4], in assay [5], in assay [6] and in assay [7] was inactive.
In the case of `Oc1cc2ccccc2cc1CNC1CCCCC1`, the growth inhibition in assay [1] is 89% (active); in assay [3], 98% (active). Further, in assay [2], the inhibition is -9%. The outcome in assay [4], in assay [5], in assay [6] and in assay [7] was inactive.
As for `CCN(CC)CCCN(CCCN(CC)CC)c1cc(C)nc(Nc2ccc(Br)cc2)n1`, the growth inhibition in assay [1] was 40%; in assay [3] it was 101% (active). Further, the inhibition in assay [2] was 6%. Further, the result in assay [4], in assay [5], in assay [6] and in assay [7] was inactive.
